Laboratory results as given in PubChem BioAssay (NCATS).
Inconclusive results are not listed. Unless noted, the call rests on the fitted dose curve; in most records, active means well fitted curve in either direction with a large enough effect (not every such curve was filed as active); inconclusive means small, poorly fitted or top-dose-only effect, or another doubt; inactive means flat fitted curve, though single readings scatter.

Experiments:
[1] = AP1 Signaling Pathway (AID 357); conditions: ME-180 AP-1-bla reporter, EGF-induced, beta-lactamase ratio, 5 h; at 17.2 µM (top of the series) unless noted;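 further: ME-180 reporter cells stimulated with EGF at its EC50 level; on the % scale 0 is the no-effect control and ±100 the full control effect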
In short: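 A ratiometric CCF4 readout (405 nm excitation; 460 and 530 nm emission) quantified AP-1-driven beta-lactamase in ME-180 cells after 5 h with compound and EC50 EGF; AC50 values were derived for activators and inhibitors.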

[2] = NFAT Signaling Pathway (AID 444); conditions: Jurkat NFAT-bla M1, carbachol, beta-lactamase ratio, 5 h; at 17.2 µM (top of the series) unless noted;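 further: carbachol stimulus at about its EC50 of 1 µM final; on the % scale 0 is the no-effect control and ±100 the full control effect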
In short: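 Jurkat cells with NFAT-driven β-lactamase reporter and co-expressed M1 receptor, stimulated with carbachol (final 1 uM, ~EC50), compound titration, 5 h at 37 °C. CCF4 loaded 1 h at RT; 460/530 nm ratio gave %activity and AC50.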

[3] = Stat Signaling Pathway (AID 446); conditions: ME-180 (cervical carcinoma) SIE beta-lactamase reporter, IL-6 stimulated, 5 h; at 17.2 µM (top of the series) unless noted;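 further: ME-180 cervical cancer cells given 40 pM IL-6 alongside compound; SIE-controlled beta-lactamase reporter measured as 460/530 nm FRET emission ratio; on the % scale 0 is the no-effect control and ±100 the full control effect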
In short: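 Emission at 460 and 530 nm (excitation 405 nm) reports SIE-controlled beta-lactamase in ME-180 cells. Cells received compound with 40 pM IL-6 for 5 hrs at 37 C; data scaled between 300 pM IL-6 and 125 nM JAK-inhibitor controls.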

[4] = biological target: Glucocorticoid receptor (Homo sapiens) (UniProt P04150); assay: GR-GFP Redistribution (AID 450;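 active means compounds whose dose series gives a full or clear partial fitted curve of increased nuclear translocation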; further: potency means the concentration at half of the fitted maximal effect)
Chain of Glucocorticoid receptor (Homo sapiens) (P04150 whole entry, looked up): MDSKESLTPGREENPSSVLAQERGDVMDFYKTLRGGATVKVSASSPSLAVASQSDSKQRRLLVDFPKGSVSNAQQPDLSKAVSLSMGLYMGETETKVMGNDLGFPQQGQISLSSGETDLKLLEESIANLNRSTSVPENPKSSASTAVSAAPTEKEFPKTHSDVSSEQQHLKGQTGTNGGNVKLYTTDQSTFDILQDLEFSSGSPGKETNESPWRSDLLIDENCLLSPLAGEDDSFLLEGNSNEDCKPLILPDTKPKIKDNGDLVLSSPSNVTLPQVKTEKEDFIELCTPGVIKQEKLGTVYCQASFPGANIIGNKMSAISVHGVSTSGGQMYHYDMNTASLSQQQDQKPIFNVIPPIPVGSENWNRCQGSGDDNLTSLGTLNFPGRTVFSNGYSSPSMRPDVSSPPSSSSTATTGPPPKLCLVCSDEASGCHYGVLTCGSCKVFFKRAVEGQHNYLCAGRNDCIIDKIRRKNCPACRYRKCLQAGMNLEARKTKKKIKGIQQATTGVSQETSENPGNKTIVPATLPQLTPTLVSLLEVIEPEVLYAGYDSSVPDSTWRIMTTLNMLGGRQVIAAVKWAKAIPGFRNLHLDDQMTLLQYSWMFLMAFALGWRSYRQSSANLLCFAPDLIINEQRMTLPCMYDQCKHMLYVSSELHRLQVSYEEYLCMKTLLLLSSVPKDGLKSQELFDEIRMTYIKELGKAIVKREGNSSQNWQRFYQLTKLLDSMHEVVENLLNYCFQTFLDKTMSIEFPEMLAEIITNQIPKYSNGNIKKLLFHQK

O=C1CCc2nc3ccccc3c(=O)n2N1
inactive: activity change, negative = inhibition [1] -6.16% | activity change, negative = inhibition [2] 22.2% | activity, negative = inhibition [3] -4.8% | Potency [4] > 20.6 µM

COc1ccc(C2C(C#N)=C(N)Oc3cc(C)n(CCN4CCOCC4)c(=O)c32)cc1OC (configuration not stated)
inactive: activity change, negative = inhibition [1] 0.457% | activity change, negative = inhibition [2] 24.9% | activity, negative = inhibition [3] 6.24% | Potency [4] > 20.6 µM

CC(C(=O)N1CCOCC1)N1C(=O)c2ccccc2C1=O (configuration not stated)
inactive: activity change, negative = inhibition [1] 14.2% | activity change, negative = inhibition [2] -4.66% | activity, negative = inhibition [3] 10.1% | Potency [4] > 20.6 µM

COC(=O)C(NC(C)=O)(Nc1ccccn1)C(F)(F)F (configuration not stated)
inactive: activity change, negative = inhibition [1] -1.38% | activity change, negative = inhibition [2] 5.18% | activity, negative = inhibition [3] 0.0282% | Potency [4] > 20.6 µM

Cn1c(=O)[nH]c(=O)c2c1nc(Br)n2CCSc1ncccn1
inactive: activity change, negative = inhibition [1] 5.72% | activity change, negative = inhibition [2] -10.8% | activity, negative = inhibition [3] 4.76% | Potency [4] > 20.6 µM

C=CCNc1nc(C2(C)CC3(CC(C)(C)OC3=O)C(=O)O2)cs1 (configuration not stated)
inactive: activity change, negative = inhibition [1] -3.51% | activity change, negative = inhibition [2] -7.31% | activity, negative = inhibition [3] -18.1% | Potency [4] > 20.6 µM

Cn1c(=O)c2c(nc(Br)n2CCSc2ncccn2)n(C)c1=O
inactive: activity change, negative = inhibition [1] 10.3% | activity change, negative = inhibition [2] 8.82% | activity, negative = inhibition [3] -0.734% | Potency [4] > 20.6 µM

Cn1c(=O)[nH]c(=O)c2c1nc(N1CCN(c3cccc(Cl)c3)CC1)n2CCCc1ccccc1
inactive: activity change, negative = inhibition [1] 26.9% | activity change, negative = inhibition [2] -11.9% | activity, negative = inhibition [3] 6.95% | Potency [4] > 20.6 µM

Cc1cc(C)nc(CC(N)=O)n1
inactive: activity change, negative = inhibition [1] 0.0367% | activity change, negative = inhibition [2] 4.47% | activity, negative = inhibition [3] -0.0254% | Potency [4] > 20.6 µM

CC(C)CC(C(=O)O)C(C)CC(=O)Nc1ccn(-c2ccccc2)n1 (configuration not stated)
inactive: activity change, negative = inhibition [1] -9.05% | activity change, negative = inhibition [2] 6.76% | activity, negative = inhibition [3] 7.28% | Potency [4] > 20.6 µM

Cc1ccc(/C=c2\sc3n(c2=O)CN(c2ccc(Br)cc2)CN=3)o1
inactive: activity change, negative = inhibition [1] 25.9% | activity change, negative = inhibition [2] -11.3% | activity, negative = inhibition [3] 0.614% | Potency [4] > 20.6 µM

COc1ccc(C2CC(c3ccccc3)Nc3nc(N)nn32)cc1 (configuration not stated)
inactive: activity change, negative = inhibition [1] 9.32% | activity change, negative = inhibition [2] -6.69% | activity, negative = inhibition [3] 1.39% | Potency [4] > 20.6 µM

CN(C)c1ccc(C=NCC2(O)CCOC(C)(C)C2)cc1 (configuration not stated)
inactive: activity change, negative = inhibition [1] -0.248% | activity change, negative = inhibition [2] -9.77% | activity, negative = inhibition [3] 8.53% | Potency [4] > 20.6 µM

O=S(=O)(NCc1cccnc1)c1cccc2nsnc12
inactive: activity change, negative = inhibition [1] 6.05% | activity change, negative = inhibition [2] -11.1% | activity, negative = inhibition [3] 4.09% | Potency [4] > 20.6 µM

COc1ccc2oc(=O)c(-c3nc(C)cs3)cc2c1
inactive: activity change, negative = inhibition [1] 19.7% | activity change, negative = inhibition [2] -8.83% | activity, negative = inhibition [3] 17.3% | Potency [4] > 20.6 µM

O=c1[nH]cnc2c1cnn2Cc1ccccc1
inactive: activity change, negative = inhibition [1] 2.81% | activity change, negative = inhibition [2] -7.78% | activity, negative = inhibition [3] 6.19% | Potency [4] > 20.6 µM

O=C(Nc1cccnc1)c1cccnc1
inactive: activity change, negative = inhibition [1] 11.7% | activity change, negative = inhibition [2] -7.91% | activity, negative = inhibition [3] 4.68% | Potency [4] > 20.6 µM

CNc1nc(C)c(C#N)cc1C(C)=O
inactive: activity change, negative = inhibition [1] -13.3% | activity change, negative = inhibition [2] -1.5% | activity, negative = inhibition [3] -6.02% | Potency [4] > 20.6 µM
